Laboratory results reported in PubChem BioAssay (EPA / NIEHS).
Results filed as inconclusive are left out. Calls of active or inactive are those of the source. The calls were made as follows, unless noted: active = hit-call score of the fitted dose curve at least 0.9, where 1 is the maximum; inactive = score below 0.9.

Key:
[1] = target: CCAAT/enhancer-binding protein beta (Homo sapiens) (UniProt P17676); test: ATG_C_EBP_CIS: Attagene CIS-FACTORIAL HepG2 Assay for human CCAAT/Enhancer Binding Protein (C/EBP) beta (AID 2282927); conditions: HepG2 Attagene cis-factorial transcription factor reporter; actives raise or lower the signal
How it was run: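 Transiently transfected HepG2 (MRTU library, endogenous TF-driven promoters); 24 h dosing; total RNA → oligo(dT) RT → PCR → 6-FAM primer extension → HpaI digest → CE; fit bidirectionally vs DMSO.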

[2] = target: Transcription factor E2F1 (Homo sapiens) (UniProt Q01094); test: ATG_E2F_CIS: Attagene CIS-FACTORIAL HepG2 Assay for human E2F Transcription Factor 1 (AID 2282935); conditions: HepG2 Attagene cis-reporter, E2F reporter RNA transcripts; actives raise or lower the signal
Sequence of Transcription factor E2F1 (Homo sapiens) (Q01094 whole entry, looked up): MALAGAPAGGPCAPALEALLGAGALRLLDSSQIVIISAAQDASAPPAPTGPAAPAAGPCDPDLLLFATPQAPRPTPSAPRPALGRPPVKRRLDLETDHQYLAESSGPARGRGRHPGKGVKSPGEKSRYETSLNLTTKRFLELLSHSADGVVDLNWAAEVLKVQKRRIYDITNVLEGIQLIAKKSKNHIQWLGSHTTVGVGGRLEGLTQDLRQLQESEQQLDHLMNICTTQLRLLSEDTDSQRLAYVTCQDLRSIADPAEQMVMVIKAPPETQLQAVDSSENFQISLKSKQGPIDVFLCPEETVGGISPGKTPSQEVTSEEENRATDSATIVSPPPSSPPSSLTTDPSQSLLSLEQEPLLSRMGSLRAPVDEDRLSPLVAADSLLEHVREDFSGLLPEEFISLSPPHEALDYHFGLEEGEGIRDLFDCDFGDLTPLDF
How it was run: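 Transient MRTU transfection of HepG2; 24 h compound exposure; RNA → oligo(dT) RT → PCR → FAM label → HpaI cut → CE fluorescence. Gain/loss of signal fit against DMSO.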

[3] = ATG_GATA_CIS: Attagene CIS-FACTORIAL HepG2 Assay for human GATA Binding Protein (AID 2282944); conditions: HepG2 GATA cis-element reporter, Attagene multiplex mRNA; actives raise or lower the signal
How it was run: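 Read-out: fluorescent reporter mRNA fragments resolved by capillary electrophoresis after RT-PCR. Human liver HepG2 cells carried transiently transfected cis-regulated reporter constructs; chemicals incubated 24 h; gain or loss of signal fitted relative to DMSO.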

[4] = target: Hypoxia-inducible factor 1-alpha (Homo sapiens) (UniProt Q16665); test: ATG_HIF1a_CIS: Attagene CIS-FACTORIAL HepG2 Assay for human Hypoxia Inducible Factor 1 (HIF1A) (AID 2282951); conditions: HepG2 Attagene cis-factorial HIF1a reporter transcription; actives raise or lower the signal
Sequence of Hypoxia-inducible factor 1-alpha (Homo sapiens) (Q16665 whole entry, looked up): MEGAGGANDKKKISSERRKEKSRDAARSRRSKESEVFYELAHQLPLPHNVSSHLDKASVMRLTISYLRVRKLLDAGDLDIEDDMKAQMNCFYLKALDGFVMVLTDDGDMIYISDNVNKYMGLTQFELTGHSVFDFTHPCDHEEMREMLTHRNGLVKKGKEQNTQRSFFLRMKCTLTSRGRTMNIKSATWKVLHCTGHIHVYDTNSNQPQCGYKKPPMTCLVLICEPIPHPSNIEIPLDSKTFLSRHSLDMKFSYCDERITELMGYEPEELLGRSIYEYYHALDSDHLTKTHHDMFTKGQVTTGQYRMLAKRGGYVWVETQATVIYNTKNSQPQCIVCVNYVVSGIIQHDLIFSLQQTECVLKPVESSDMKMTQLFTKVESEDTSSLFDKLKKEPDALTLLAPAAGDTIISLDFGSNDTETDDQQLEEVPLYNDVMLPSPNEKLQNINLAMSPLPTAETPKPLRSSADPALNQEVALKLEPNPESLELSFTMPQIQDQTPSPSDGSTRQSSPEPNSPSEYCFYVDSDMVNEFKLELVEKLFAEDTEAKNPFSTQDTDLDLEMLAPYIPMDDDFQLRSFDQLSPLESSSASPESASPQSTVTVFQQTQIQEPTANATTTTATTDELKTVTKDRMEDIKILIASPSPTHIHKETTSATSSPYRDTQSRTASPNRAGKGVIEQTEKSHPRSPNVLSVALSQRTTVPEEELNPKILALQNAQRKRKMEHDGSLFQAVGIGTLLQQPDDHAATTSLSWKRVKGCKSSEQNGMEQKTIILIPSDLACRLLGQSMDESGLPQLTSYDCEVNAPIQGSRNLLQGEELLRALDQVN
How it was run: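 HepG2 cells transiently transfected with multiple cis-regulated reporter transcription units measure endogenous transcription factor activity. After 24 h exposure, reporter mRNA is quantified by RT-PCR with 6-FAM labelling, HpaI digestion and capillary electrophoresis. Bidirectional fitting against DMSO.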

[5] = target: Hepatocyte nuclear factor 6 (Homo sapiens) (UniProt Q9UBC0); test: ATG_HNF6_CIS: Attagene CIS-FACTORIAL HepG2 Assay for human Hepatocyte Nuclear Factor 6 (HNF6) (AID 2282952); conditions: HepG2 Attagene cis-factorial HNF6 reporter transcription; actives raise or lower the signal
Sequence of Hepatocyte nuclear factor 6 (Homo sapiens) (Q9UBC0 whole entry, looked up, the tested form may be a part): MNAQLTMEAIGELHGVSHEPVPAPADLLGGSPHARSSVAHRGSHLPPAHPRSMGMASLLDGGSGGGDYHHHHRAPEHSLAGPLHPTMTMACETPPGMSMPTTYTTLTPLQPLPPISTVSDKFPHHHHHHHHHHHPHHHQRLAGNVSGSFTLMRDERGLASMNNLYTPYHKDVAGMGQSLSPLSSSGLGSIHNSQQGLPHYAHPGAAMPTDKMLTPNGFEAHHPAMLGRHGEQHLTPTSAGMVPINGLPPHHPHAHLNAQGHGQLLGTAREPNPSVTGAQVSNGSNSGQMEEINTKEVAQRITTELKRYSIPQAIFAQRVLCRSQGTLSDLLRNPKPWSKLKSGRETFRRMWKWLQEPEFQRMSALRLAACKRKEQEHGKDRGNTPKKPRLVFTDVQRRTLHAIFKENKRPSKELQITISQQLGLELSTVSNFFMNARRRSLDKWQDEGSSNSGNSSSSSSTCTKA
How it was run: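 Twenty-four-hour chemical treatment of reporter-transfected HepG2 cells precedes RNA isolation, DNase-treated reverse transcription and PCR of reporter sequences. Labelled fragments are sized by capillary electrophoresis and fitted bidirectionally versus DMSO.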

[6] = target: Heat shock factor protein 1 (Homo sapiens) (UniProt Q00613); test: ATG_HSE_CIS: Attagene CIS-FACTORIAL HepG2 Assay for human Heat Shock Transcription Factor 1 (HSE) (AID 2282953); conditions: HepG2 HSE cis-reporter, Attagene RNA transcription; actives raise or lower the signal
Sequence of Heat shock factor protein 1 (Homo sapiens) (Q00613 whole entry, looked up, the tested form may be a part): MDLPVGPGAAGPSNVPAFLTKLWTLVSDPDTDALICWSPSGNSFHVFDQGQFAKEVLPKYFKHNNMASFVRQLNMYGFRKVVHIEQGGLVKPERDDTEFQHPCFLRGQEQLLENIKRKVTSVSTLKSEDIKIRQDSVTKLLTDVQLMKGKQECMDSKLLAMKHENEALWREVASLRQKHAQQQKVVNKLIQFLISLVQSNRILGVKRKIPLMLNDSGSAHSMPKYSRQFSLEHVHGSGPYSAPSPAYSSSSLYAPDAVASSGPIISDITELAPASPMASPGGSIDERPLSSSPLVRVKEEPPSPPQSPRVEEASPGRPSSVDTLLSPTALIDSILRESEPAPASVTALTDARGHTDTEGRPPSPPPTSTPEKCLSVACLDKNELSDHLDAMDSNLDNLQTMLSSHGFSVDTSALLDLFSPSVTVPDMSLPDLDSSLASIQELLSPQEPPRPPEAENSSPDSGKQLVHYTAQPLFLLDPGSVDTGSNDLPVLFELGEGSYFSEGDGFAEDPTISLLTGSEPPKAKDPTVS
How it was run: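 Read-out: fluorescence of reporter-specific RT-PCR fragments separated by capillary electrophoresis. HepG2 carrying transfected cis-element reporter units; 24 h dosing; activity fitted in both directions relative to DMSO baseline.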

[7] = ATG_PXRE_CIS: Attagene CIS-FACTORIAL HepG2 Assay for human Pregnane X Receptor Element (PXRE) (AID 2282957); conditions: HepG2 Attagene CIS-FACTORIAL PXRE reporter, mRNA; actives raise or lower the signal
How it was run: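 Bidirectional activity, baselined to DMSO, derived from reporter mRNA fluorescence (RT-PCR plus capillary electrophoresis) in HepG2 cells bearing cis-promoter reporter units, 24 h exposure.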

[8] = ATG_Sox_CIS: Attagene CIS-FACTORIAL HepG2 Assay for human SRY-box transcription factor (SOX) (AID 2282960); conditions: HepG2 Attagene cis-factorial SOX reporter, mRNA; actives raise or lower the signal
How it was run: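 HepG2 cells transiently transfected with multiple cis-regulated reporter units, then dosed for 24 h. Reporter mRNA quantified by RT-PCR, fluorescent labelling, HpaI digestion and capillary electrophoresis; bidirectional fit versus DMSO.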

[9] = target: Transcription factor Sp1 (Homo sapiens) (UniProt P08047); test: ATG_Sp1_CIS: Attagene CIS-FACTORIAL HepG2 Assay for human Specificity Protein 1 (Sp1) (AID 2282961); conditions: HepG2 Sp1 cis-reporter transcription, actives raise or lower the signal
Sequence of Transcription factor Sp1 (Homo sapiens) (P08047 whole entry, looked up): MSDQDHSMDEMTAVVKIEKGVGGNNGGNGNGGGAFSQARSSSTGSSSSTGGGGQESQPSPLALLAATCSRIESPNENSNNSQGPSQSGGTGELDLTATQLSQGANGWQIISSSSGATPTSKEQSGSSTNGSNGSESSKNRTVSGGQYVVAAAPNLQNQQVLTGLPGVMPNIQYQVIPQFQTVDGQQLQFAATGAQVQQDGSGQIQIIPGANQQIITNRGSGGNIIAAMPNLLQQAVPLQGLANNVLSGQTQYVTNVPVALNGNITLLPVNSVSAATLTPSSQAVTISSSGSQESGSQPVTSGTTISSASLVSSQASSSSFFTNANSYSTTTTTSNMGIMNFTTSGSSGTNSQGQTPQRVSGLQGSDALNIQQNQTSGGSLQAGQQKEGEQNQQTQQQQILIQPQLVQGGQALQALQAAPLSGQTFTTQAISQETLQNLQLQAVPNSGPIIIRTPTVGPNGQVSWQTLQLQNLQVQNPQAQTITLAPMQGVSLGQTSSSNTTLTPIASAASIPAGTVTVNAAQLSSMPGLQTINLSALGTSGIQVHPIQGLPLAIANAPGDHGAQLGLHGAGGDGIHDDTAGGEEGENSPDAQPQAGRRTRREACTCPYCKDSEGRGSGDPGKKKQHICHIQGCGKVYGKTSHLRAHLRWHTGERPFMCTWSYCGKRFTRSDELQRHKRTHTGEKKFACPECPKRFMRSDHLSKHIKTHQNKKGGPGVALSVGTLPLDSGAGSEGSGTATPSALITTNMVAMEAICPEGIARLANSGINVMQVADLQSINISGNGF
How it was run: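 HepG2 cells transiently transfected with multiplexed cis-regulated reporter constructs, chemical exposure 24 h. Reporter mRNA quantified by RT-PCR with capillary electrophoresis; bidirectional fit relative to DMSO.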

[10] = ATG_TAL_CIS: Attagene CIS-FACTORIAL HepG2 Assay for human TAL Basal Promoter (AID 2282966); conditions: HepG2 Attagene cis-factorial TAL promoter reporter; actives raise or lower the signal;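 also: background control endpoint measuring basal TAL promoter reporter mRNA not a specific factor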
How it was run: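 Human hepatoma HepG2 cells, transfected with promoter-regulated reporter units, were treated 24 h. Reporter transcript levels, measured through RT-PCR and capillary electrophoresis, were fitted for gain or loss relative to DMSO.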

[11] = ATG_VDRE_CIS: Attagene CIS-FACTORIAL HepG2 Assay for human Vitamin D Receptor Element (VDRE) (AID 2282968); conditions: HepG2 VDRE cis-reporter transcription, actives raise or lower the signal
How it was run: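 Transient MRTU transfection of HepG2, 24 h compound exposure. Readout: reporter transcripts via RT-PCR and capillary electrophoresis, fluorescence. Bidirectional fit vs DMSO.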

[12] = ATG_NFI_CIS: Attagene CIS-FACTORIAL HepG2 Assay for human Nuclear Factor I (NFI) (AID 2282989); conditions: HepG2 cis-regulatory reporter, NFI response element transcription; actives raise or lower the signal
How it was run: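 Read-out: reporter mRNA via RT-PCR plus capillary electrophoresis with fluorescence detection. Transiently transfected HepG2 (endogenous TF activity on cis promoters), 24 h compound exposure; gain or loss of signal fitted against DMSO.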

[13] = target: Myc proto-oncogene protein (Homo sapiens) (UniProt P01106); test: ATG_Myc_CIS: Attagene CIS-FACTORIAL HepG2 Assay for human Myelocytomatosis (Myc) Proto-Oncogene Transcription Factor (AID 2282990); conditions: HepG2, Attagene cis-reporter transcription factor activity; actives raise or lower the signal
Sequence of Myc proto-oncogene protein (Homo sapiens) (P01106 whole entry, looked up, the tested form may be a part): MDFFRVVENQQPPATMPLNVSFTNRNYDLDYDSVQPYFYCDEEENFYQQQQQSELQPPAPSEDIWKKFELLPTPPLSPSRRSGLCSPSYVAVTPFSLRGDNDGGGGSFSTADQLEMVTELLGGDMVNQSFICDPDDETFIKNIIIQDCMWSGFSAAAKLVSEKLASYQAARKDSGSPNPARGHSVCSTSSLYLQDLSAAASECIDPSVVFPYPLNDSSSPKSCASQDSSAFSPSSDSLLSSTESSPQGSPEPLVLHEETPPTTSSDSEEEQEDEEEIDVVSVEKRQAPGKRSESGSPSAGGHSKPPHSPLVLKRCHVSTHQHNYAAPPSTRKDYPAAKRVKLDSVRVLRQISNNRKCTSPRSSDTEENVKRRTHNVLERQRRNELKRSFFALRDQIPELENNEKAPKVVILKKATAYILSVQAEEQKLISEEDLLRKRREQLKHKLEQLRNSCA
How it was run: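 Read-out: fluorescent reporter mRNA fragments resolved by capillary electrophoresis after RT-PCR. Human HepG2 liver cells carried transfected cis-element reporter units and were dosed for 24 h. Gain or loss of signal fitted relative to DMSO baseline.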

[14] = ATG_NRF2_ARE_CIS: Attagene CIS-FACTORIAL HepG2 Assay for human Nuclear Factor Erythroid 2 Related Factor 2 (NFR2) response to Antioxidant Response Elements (ARE) (AID 2282992); conditions: HepG2 Attagene ARE/NRF2 reporter, transcription factor activity; actives raise or lower the signal;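 as to AC50: reporter mRNA level measured by RT-PCR and capillary electrophoresis fluorescence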
How it was run: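 Readout: reporter mRNA quantified by RT-PCR plus FAM-labelled primer extension, HpaI digestion and capillary electrophoresis, 24 h after dosing transfected HepG2 cells. Gain or loss of signal is fitted bidirectionally against DMSO baseline.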

[15] = target: Signal transducer and activator of transcription 3 (Homo sapiens) (UniProt P40763); test: ATG_STAT3_CIS: Attagene CIS-FACTORIAL HepG2 Assay for human Signal Transducer and Activator of Transcription 3 (STAT3) (AID 2282963); conditions: HepG2, Attagene cis-factorial STAT3 reporter transcription; actives raise or lower the signal
Sequence of Signal transducer and activator of transcription 3 (Homo sapiens) (P40763 whole entry, looked up, the tested form may be a part): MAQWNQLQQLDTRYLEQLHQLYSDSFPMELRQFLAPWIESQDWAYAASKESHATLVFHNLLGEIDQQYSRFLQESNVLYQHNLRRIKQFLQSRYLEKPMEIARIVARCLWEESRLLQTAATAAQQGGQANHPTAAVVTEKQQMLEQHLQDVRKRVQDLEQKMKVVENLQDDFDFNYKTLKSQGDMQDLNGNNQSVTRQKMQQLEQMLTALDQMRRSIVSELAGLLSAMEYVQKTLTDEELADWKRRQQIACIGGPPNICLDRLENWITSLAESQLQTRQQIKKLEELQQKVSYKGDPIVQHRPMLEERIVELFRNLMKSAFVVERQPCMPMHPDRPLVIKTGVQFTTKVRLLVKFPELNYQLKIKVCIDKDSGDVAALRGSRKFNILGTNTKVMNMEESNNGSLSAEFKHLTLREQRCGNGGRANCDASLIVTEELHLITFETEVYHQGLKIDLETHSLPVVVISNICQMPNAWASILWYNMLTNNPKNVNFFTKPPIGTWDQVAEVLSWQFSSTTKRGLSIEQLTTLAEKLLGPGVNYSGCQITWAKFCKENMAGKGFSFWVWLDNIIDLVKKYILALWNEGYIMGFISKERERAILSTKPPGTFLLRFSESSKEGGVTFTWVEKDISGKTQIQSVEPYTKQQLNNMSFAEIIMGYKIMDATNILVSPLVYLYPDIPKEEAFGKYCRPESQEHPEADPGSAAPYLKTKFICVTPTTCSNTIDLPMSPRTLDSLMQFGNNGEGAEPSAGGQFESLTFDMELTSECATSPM
How it was run: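 Readout: fluorescent reporter mRNA fragments resolved by capillary electrophoresis. Setup: HepG2 transfected with MRTUs reporting endogenous transcription-factor activity, dosed 24 h. Gain or loss of signal fitted bidirectionally against DMSO control.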

[16] = target: X-box-binding protein 1 (Homo sapiens) (UniProt P17861); test: ATG_Xbp1_CIS: Attagene CIS-FACTORIAL HepG2 Assay for human X-box Binding Protein 1 (XBP1) (AID 2282972); conditions: HepG2 XBP1 cis-element reporter, Attagene multiplex; actives raise or lower the signal
How it was run: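 Read-out: fluorescent reporter mRNA fragments resolved by capillary electrophoresis after RT-PCR. Human HepG2 liver cells carried transfected cis-promoter reporter units and were exposed to chemicals for 24 hours. Gain or loss of signal fitted relative to DMSO baseline.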

[17] = ATG_M_06_TRANS: Attagene TRANS-FACTORIAL HepG2 Assay for M06 Transcription Factor (Internal Marker) (AID 2282983; active = hit-call score of the fitted dose curve at least 0.9, where 1 is the maximum); conditions: HepG2 Attagene TRANS M06 internal marker reporter
How it was run: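 Multi-reporter-transfected HepG2, 24 h treatment; reporter transcripts quantified via RT-PCR, primer-extension labelling and CE. DMSO-normalized gain-of-signal fit.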

[18] = target: Transcriptional activator Myb (Homo sapiens) (UniProt P10242); test: ATG_Myb_CIS: Attagene CIS-FACTORIAL HepG2 Assay for human Myeloblastosis (Myb) Proto-Oncogene Transcription Factor (AID 2282986); conditions: HepG2 Attagene CIS-FACTORIAL Myb reporter transcription; actives raise or lower the signal
Sequence of Transcriptional activator Myb (Homo sapiens) (P10242 whole entry, looked up): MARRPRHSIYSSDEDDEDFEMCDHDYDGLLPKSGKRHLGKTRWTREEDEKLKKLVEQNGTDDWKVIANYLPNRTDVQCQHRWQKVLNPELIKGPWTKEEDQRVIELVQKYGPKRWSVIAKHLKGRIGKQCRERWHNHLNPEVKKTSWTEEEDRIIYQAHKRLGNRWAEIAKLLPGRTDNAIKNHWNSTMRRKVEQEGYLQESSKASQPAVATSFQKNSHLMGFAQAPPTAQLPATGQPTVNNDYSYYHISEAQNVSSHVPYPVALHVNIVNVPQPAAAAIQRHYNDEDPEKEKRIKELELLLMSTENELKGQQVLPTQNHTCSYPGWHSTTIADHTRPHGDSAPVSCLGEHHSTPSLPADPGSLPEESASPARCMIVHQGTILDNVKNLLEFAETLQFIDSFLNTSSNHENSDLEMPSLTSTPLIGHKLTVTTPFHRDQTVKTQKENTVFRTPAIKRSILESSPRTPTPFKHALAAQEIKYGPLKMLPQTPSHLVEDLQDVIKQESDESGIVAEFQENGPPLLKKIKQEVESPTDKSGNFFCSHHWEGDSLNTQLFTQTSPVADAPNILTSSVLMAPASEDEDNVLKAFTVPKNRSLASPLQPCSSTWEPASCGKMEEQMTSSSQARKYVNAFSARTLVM
How it was run: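 Transiently transfected HepG2 cells carrying a multiplexed cis-promoter reporter set report endogenous Myb activity after 24 h compound exposure. Reporter mRNA is read by RT-PCR with capillary electrophoresis of fluorescent products, fitted bidirectionally against DMSO.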

[19] = target: Cellular tumor antigen p53 (Homo sapiens) (UniProt P04637); test: ATG_p53_CIS: Attagene CIS-FACTORIAL HepG2 Assay for human p53 Transcription Factor (AID 2282994); conditions: HepG2 p53 cis-element reporter, Attagene mRNA; actives raise or lower the signal
How it was run: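 Read-out: reporter mRNA by RT-PCR plus capillary electrophoresis with fluorescence detection. Human HepG2 liver cells carried transfected multi-reporter cis-element constructs, dosed 24 h. Gain or loss of signal fitted bidirectionally against DMSO control.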

[20] = target: Cellular tumor antigen p53 (Homo sapiens) (UniProt P04637); test: TOX21_p53_BLA_p2_ratio: Tox21 HCT-116 p53 Agonism Beta-lactamase Assay, Ratio, Phase 2 (AID 2283592; active = hit-call score of the fitted dose curve at least 0.9, where 1 is the maximum)
How it was run: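 DMSO-normalized, positive-direction endpoint derived from the 460 nm/530 nm FRET ratio in HCT116 p53 beta-lactamase reporter cells exposed 16 h at 37C and loaded with CCF4-AM for 2 h.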

Measured: AC50

Cc1cccnc1
active: [1] 100 µM | [6] 100 µM
not listed: [15] | [16] | [17] | [18] | [19] | [20]
inactive: all other assays above

CC/C=C/CCO
active: [7] 40.5 µM
not listed: [3] | [10] | [13]
inactive: all other assays above

CCC(C)=NO
not listed: [2] | [3] | [8] | [16]
inactive: all other assays above

CCC(C)NC(N)=O (stereo unspecified)
not listed: [9] | [10] | [13]
inactive: all other assays above

CC[N+](CC)(CC(=O)Nc1c(C)cccc1C)Cc1ccccc1 (tested in a mixture with another compound)
inactive: [1] | [4] | [5] | [9] | [10] | [16] | [17] | [12] | [13] | [14]
active: [7] 21.8 µM

Brc1ccc(Oc2ccc(Br)cc2)cc1
active: [7] 27.3 µM | [14] 66.4 µM
not listed: [1] | [8] | [13] | [17]
inactive: all other assays above
